Source: PubChem BioAssay (National Center for Advancing Translational Sciences (NCATS))
AmpC no deterg: inhibitors of E. coli AmpC beta-lactamase without detergent; AmpC nitrocefin hydrolysis, absorbance 480 nm, 0.0001% Triton; Potency, µM (doses to about 57.1 µM), inactives show at the highest dose activity change, negative = inhibition, hits mostly inhibitors; actives 0.52% (n = 330,000); P00811;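 also: potency is read from the fitted curve at half-maximal effect; plate controls were no compound for no effect and no enzyme for full effect; nearly all actives have a fitted effect of over 20% in size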
Target sequence (P00811 whole entry, looked up): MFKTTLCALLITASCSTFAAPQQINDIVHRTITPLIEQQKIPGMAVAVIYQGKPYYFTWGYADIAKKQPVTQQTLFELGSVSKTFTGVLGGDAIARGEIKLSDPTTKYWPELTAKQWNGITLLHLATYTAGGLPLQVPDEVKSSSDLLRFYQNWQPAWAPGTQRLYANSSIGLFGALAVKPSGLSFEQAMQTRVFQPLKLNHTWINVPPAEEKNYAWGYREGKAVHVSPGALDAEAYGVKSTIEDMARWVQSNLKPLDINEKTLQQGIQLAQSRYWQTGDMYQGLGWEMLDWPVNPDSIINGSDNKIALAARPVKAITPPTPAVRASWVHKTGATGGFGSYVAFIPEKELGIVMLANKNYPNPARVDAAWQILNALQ
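AmpC (5.3 nM in the dispensed reagent) in 20 mM phosphate pH 7.0 with 0.01% (detergent screen) or 0.0001% Triton X-100 was preincubated with compounds for 15 min at room temperature. Nitrocefin was then added from an 800 uM solution, and hydrolysis was followed at 480 nm.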
Shiga inhibitor: Shiga toxin inhibition | Vero cells, Shiga toxin protein synthesis inhibition reporter | actives 9.2% (n = 290,000) | inhibition, % at 38.7 µM | AID 2315; in the data active = inhibition mostly above about 28%, no sharp cut-off; inactive = mostly below about 43%; also: 0% is about no effect
NS1 inh: inhibitors of influenza NS1 protein function. Potency, µM (doses to about 46.1 µM), for inactives: top-dose activity, positive = more growth. actives 0.4% (n = 270,000). AID 2326; calls by dose curve; also: potency is read from the fitted curve at half-maximal effect; actives are rising curves; nearly all actives have a fitted effect of over 50% in size
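A cell-based growth assay was used: compounds that relieve NS1-induced slow growth of budding yeast raise OD600. Assay medium was yeast nitrogen base with ammonium sulphate and -URA supplement, pH 6.0, with 2% galactose.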
AmpC detergent: inhibitors of E. coli AmpC beta-lactamase with detergent; P00811; AmpC hydrolysis of nitrocefin, absorbance 480 nm, 0.01% Triton; Potency, µM (series often up to 114 µM), inactives show at the top dose activity change, negative = inhibition, usual class: inhibitors; actives 0.041% (n = 370,000); AID 485294;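 also: potency is read from the fitted curve at half-maximal effect; 0% = no-compound wells and -100% = no-enzyme wells; nearly all actives have a fitted effect of over 25% in size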
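20 mM phosphate pH 7.0 + 0.01% (detergent screen) or 0.0001% Triton X-100; 5.3 nM AmpC reagent; cpd preinc 15 min RT; nitrocefin (800 uM stock) to start; A480 q20 s × 4 min; Activity was normalised to no-enzyme and no-compound control wells.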
Cycloheximide cs: counter-screen for Shiga toxin inhibitors: cycloheximide protein synthesis inhibition | cell reporter, cycloheximide protein synthesis inhibition counterscreen | max response, % | actives 12% (n = 300,000) | AID 2314; in the data active = max response mostly above about 13%, no sharp cut-off; inactive = mostly below about 14%; also: read at 38.3 µM for the half of the compounds with a filed dose; 0% is about no effect
* hit, by the source's call; [ ] = dose if it differs, or a comment. The full list was thinned out, with hits kept by preference. Unless noted, calls follow the shape of the dose curve; as a rule, active = well fitted curve in the direction sought with a large enough effect; inconclusive = small, poorly fitted or top-dose-only effect, or another doubt; inactive = no such curve, though single readings can be large; an effect the other way counts as inactive or inconclusive.

`COc1ccc(-c2csc(C)n2)cc1OC` gave AmpC no deterg -2.6%, Shiga inhibitor 1.0, NS1 inh -18.3%, AmpC detergent 6.8% and Cycloheximide cs 4.9.
For O=C(NC(=S)Nc1ccc(CN2CCOCC2)cc1)c1ccco1 the results were AmpC no deterg -10.7%, Shiga inhibitor 33.6*, NS1 inh 4.4%, AmpC detergent inconclusive and Cycloheximide cs 30.9*.
CCCC(=O)NC(=S)NNC(=O)c1ccc([N+](=O)[O-])cc1 was read as AmpC no deterg -2.8%, Shiga inhibitor -12.7, NS1 inh -25.5%, AmpC detergent -1.6% and Cycloheximide cs -3.2.
For COc1ccc(N=Cc2c[nH][nH]c2=O)cc1 the results were AmpC no deterg -12.7%, Shiga inhibitor -7.7, NS1 inh -91.0%, AmpC detergent inconclusive and Cycloheximide cs -1.0.
For CC1CCN(Cc2c(O)ccc3c(=O)c(-c4cccc(Cl)c4)c(C(F)(F)F)oc23)CC1 the results were AmpC detergent 24.3%.
`CC(=O)Nc1sc2c(c1C(N)=O)CCC2` gave AmpC no deterg -11.0%, Shiga inhibitor -6.3, NS1 inh 1.5%, AmpC detergent -6.8% and Cycloheximide cs -3.1.
`CC(/C=N/Nc1nc2ccccc2[nH]1)=C\c1ccccc1` gave AmpC no deterg -23.6%, Shiga inhibitor 12.6, NS1 inh -5.7%, AmpC detergent -1.5% and Cycloheximide cs 22.7*.
For CCC(=O)N(CC)C1=C(O)c2ccccc2C(=O)C1=O the results were AmpC no deterg 26.9%, Shiga inhibitor -9.0, NS1 inh -145.5%, AmpC detergent -5.0% and Cycloheximide cs 0.9.
Screening Cc1ccc(/C(O)=C/c2nc3ccccc3oc2=O)cc1 returned AmpC no deterg 51.7%, Shiga inhibitor 67.5*, NS1 inh -54.0%, AmpC detergent -2.6% and Cycloheximide cs 31.7*.
Screening COc1ccccc1C1CCN(c2ccc(CO)cc2[N+](=O)[O-])CC1 returned AmpC no deterg -19.9%, Shiga inhibitor 17.8, NS1 inh -4.1%, AmpC detergent -5.9% and Cycloheximide cs 14.5*.
For Cc1ccc(NC(=S)NCC(C)C)cc1 the results were AmpC no deterg -18.4%, Shiga inhibitor 39.5*, NS1 inh -4.5%, AmpC detergent -11.5% and Cycloheximide cs 35.4*.
CC(=NC1CC1)C1=C(O)c2ccccc2C1=O was read as AmpC no deterg -8.8%, Shiga inhibitor 54.6*, NS1 inh -57.8%, AmpC detergent -0.6% and Cycloheximide cs 50.1*.
For O=C(Cc1ccccc1)Nc1ccc2oc(=O)ccc2c1 the results were AmpC no deterg -27.8%, Shiga inhibitor 20.6, NS1 inh -0.8%, AmpC detergent 3.8% and Cycloheximide cs 13.5*.
Screening Cc1ccc(O)c(NC(=O)CSc2ccc(Cl)cc2)c1 returned AmpC no deterg -15.2%[2.29 µM], Shiga inhibitor -4.3, NS1 inh -0.5%, AmpC detergent -2.3% and Cycloheximide cs -1.0.
`C/C(=N\N1CCN(c2ccccc2)CC1)c1ccc(O)cc1` gave AmpC no deterg -15.4%, Shiga inhibitor 45.4*, NS1 inh 0.4%, AmpC detergent 3.2% and Cycloheximide cs 24.4*.
For O=C(O)[C@@H]1[C@@H]2O[C@H]([C@@H](Br)[C@H]2Br)[C@H]1C(=O)O the results were NS1 inh 3.0%.
CCOc1ccc(C(C)=O)cc1CN1C(=O)C(=O)N(CC)C1=O was read as AmpC no deterg -5.0%, Shiga inhibitor -11.4, NS1 inh -4.7%, AmpC detergent -1.5% and Cycloheximide cs -1.0.
Screening CCC(=O)Nc1nnc(CCc2ccccc2)s1 returned AmpC no deterg -8.9%, Shiga inhibitor 21.9, NS1 inh -9.7%, AmpC detergent -4.0% and Cycloheximide cs 13.1*.
